# Assay outcomes (PubChem)
# In the library only some 2.4% were active in any assay of this set; here they are far more common.
# CHRM1 agonist = activates human CHRM1 receptor; CHO-K1 hM1, Fluo-8 calcium fluorescence, agonist mode; 0% DMSO, 100% acetylcholine EC100; activation, % at 3 µM; 0.33% of 360,000 active; AID 588814;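 active means activation above the run's mean compound activation plus 3 SD, cut at about 16% in these data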;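 further: peak over basal fluorescence ratio within a 140 s kinetic read after compound addition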
# Target sequence (P11229 whole entry, looked up): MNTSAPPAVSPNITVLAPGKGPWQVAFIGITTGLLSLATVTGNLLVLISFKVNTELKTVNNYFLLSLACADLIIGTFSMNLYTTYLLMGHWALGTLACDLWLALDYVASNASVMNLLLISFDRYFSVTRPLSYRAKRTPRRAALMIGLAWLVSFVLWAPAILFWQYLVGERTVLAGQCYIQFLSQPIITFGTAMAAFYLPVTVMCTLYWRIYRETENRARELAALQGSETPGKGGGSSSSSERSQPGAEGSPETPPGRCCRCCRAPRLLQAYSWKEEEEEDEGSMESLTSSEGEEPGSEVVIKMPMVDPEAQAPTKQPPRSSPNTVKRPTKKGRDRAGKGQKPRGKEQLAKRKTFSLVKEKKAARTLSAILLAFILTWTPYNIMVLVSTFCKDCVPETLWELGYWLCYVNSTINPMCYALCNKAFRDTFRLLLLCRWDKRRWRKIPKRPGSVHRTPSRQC
# CHO-K1 Ca PAM = counter-screen for M1 PAMs: effect in parental CHO-K1 cells. ATP EC20, Fluo-8 calcium fluorescence; 0% at ATP EC20, 100% at ATP max. activation, % at 3 µM. 0.02% of 360,000 active;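 active means activation above the run cutoff, the mean activation of all test compounds plus 3 SD, cut at about 40% in these data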;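 further: peak over basal fluorescence ratio in a 140 s read after ATP addition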
# M1 ag parental = M1 agonist counterscreen hit in parental CHO-K1 cells | 0.48% of 360,000 active | AID 602248 | activation, % at 3 µM | Fluo-8 calcium fluorescence; scaled to maximal ATP response, vehicle zero; in the data active means activation above about 15%;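 further: untransfected CHO-K1 host cells lacking M1 receptor as counterscreen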
# M1 PAM = potentiates human M1 receptor response to acetylcholine; P11229; CHO-K1 hM1, Fluo-8 calcium fluorescence, ACh EC20; 0% = ACh EC20, 100% = maximal ACh; activation, % at 3 µM; 0.088% of 360,000 active; AID 588819; in the data active means activation above about 19%, passing the limit was not always enough
# CHO-K1 Ca antag = counter-screen for M1 antagonists: effect in parental CHO-K1 cells; ATP-induced calcium, Fluo-8 fluorescence; inhibition, % at 3 µM; 0.6% of 360,000 active;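 active means inhibition above a per-plate cutoff, the plate's mean sample inhibition plus 3 SD, cut at about 24% in these data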;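 further: 0% = DMSO plus EC80 ATP and 100% = DMSO alone without ATP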
# M1 antag = blocks human M1 muscarinic receptor; CHO-K1 hM1, Fluo-8 calcium fluorescence, ACh EC80 antagonist; inhibition, % at 3 µM; 1.3% of 360,000 active; AID 588852;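 active means percent inhibition above its own plate's cutoff, namely the mean of that plate's compound wells plus 3 SD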;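 further: peak over basal fluorescence ratio during 140 s after agonist addition; 0% = ACh EC80 plus DMSO and 100% = DMSO alone without agonist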
# * marks the source's active call; other numbers are inactive results.
SMILES,CHRM1 agonist,CHO-K1 Ca PAM,M1 ag parental,M1 PAM,CHO-K1 Ca antag,M1 antag
O=C(/C=C1\NC2(CCCC2)Cc2ccccc21)C(=O)N/N=C/c1ccccc1O,-4,8,0,8,1,-11
COCCNC(=S)NNC(=O)c1ccc(-n2cnnn2)cc1,-2,2,2,7,-12,-3
COc1ccc(S(=O)(=O)N(CC(=O)NCC2CCCO2)C2CCCCC2)cc1OC (stereo not drawn),-3,3,1,2,-10,-8
O=C(CSc1ccc2ccccc2n1)c1ccc2c(c1)OCO2,-1,-8,-1,1,28*,5
Cc1ccc(N2CC(C(=O)Nc3cccnc3)CC2=O)cc1Cl (stereo not drawn),-11,10,5,0,-15,-1
CCCNc1ncnc2nc[nH]c12,-2,-9,0,6,-3,-6
Nc1ccc2c(c1)N=[N+]([O-])c1cc(N)ccc1C2,-3,6,3,11,-12,-5
Cc1ccccc1CSCC(=O)Nc1ccccc1F,-7,12,2,10,1,-16
Cc1ccc(Cc2c(C)nc3nc(SCC(=O)NCCCN4CCOCC4)nn3c2C)cc1,-5,10,1,-3,-17,-5
CC(C)CC(NS(=O)(=O)OCC(Cl)(Cl)Cl)c1ccccc1 (stereo not drawn),-7,-5,-1,-21,-2,35*
O=C(C[n+]1ccccc1)c1ccc(NC(=O)c2ccccc2)cc1,-9,23,0,2,-17,2
COc1ccccc1-n1c(-c2ccccc2)c[n+]2c1CCc1ccccc1-2,-10,20,1,-26,-2,59*
Cc1cc(C(=O)CSc2nc3ccccc3[nH]2)c(C)n1CC1CCCO1 (stereo not drawn),1,-18,20*,-34,58*,76*
COc1ccc(NS(=O)(=O)c2cc3c4c(c2)C(C)C(=O)N4CCC3)cc1 (stereo not drawn),-4,16,1,4,-6,0
COc1ccc(CC(=O)NC(=S)Nc2ccc(S(=O)(=O)NC(C)(C)C)cc2)cc1,24*,29,11,9,1,-15
CCCCn1c(N)c(N(CC(C)C)C(=O)CCCc2cccs2)c(=O)[nH]c1=O,3,-19,-1,6,26*,10
COc1cc(C(=S)N2CCOCC2)ccc1OC(=O)c1ccc(Br)cc1,1,7,12,-18,28*,47*
CC(=O)N1c2ccc(S(=O)(=O)N3CCC(C(=O)N4CCN(c5cc(Cl)ccc5C)CC4)CC3)cc2CC1C (stereo not drawn),2,-18,12,-16,26*,48*
CCOc1ccc(NS(=O)(=O)c2ccc(C(=O)NCC(c3cccs3)N3CCOCC3)cc2)cc1 (stereo not drawn),29*,0,25*,-3,-1,18
CN(CC(=O)Nc1ccc(F)c(F)c1F)C(=O)C1(c2ccccc2)CC1,-2,7,2,3,24*,-8
CC(C)CCNC(=O)Cn1c(=O)oc2cc(S(=O)(=O)N3CCc4ccccc43)ccc21,-12,-11,0,-23,19,31*
CCOc1ccc(S(=O)(=O)Nc2cc(S(=O)(=O)N3CCOCC3)ccc2OC)cc1,-2,24,1,8,18,-6
Cc1cc(C)nc(NC(=NCCc2c[nH]c3ccccc23)NC(=O)Nc2ccc(Cl)c(Cl)c2)n1,-6,17,0,7,0,-6
CCOc1ccc(-c2nc(CSCC(=O)N3CCN(c4cccc(OC)c4)CC3)c(C)o2)cc1,-2,-4,6,-19,15,35*
O=C1N[C@@H](c2ccccc2)COC(=O)[C@@H](Cc2ccc(F)cc2)CC/C=C/C[C@H]1CC(=O)N(CCO)Cc1ccccc1,2,-3,7,-10,11,28*
SMILES,CHRM1 agonist,CHO-K1 Ca PAM,M1 ag parental,M1 PAM,CHO-K1 Ca antag,M1 antag
O=C(NCc1ccc(F)cc1)c1cccc2c1C(=O)c1ccc(N3CCC(N4CCCCC4)CC3)cc1S2(=O)=O,-8,-3,3,-25,10,40*
C[C@H]1CN=C(N(C)C)N1CC1CCCC1,12,10,1,-4,-10,4
CCc1ccc(/C=N/NC(=O)c2nnn(-c3nonc3N)c2C(C)C)cc1,33*,6,6,24,2,-2
COc1ccccc1C(CNC(=O)c1cccc(NS(=O)(=O)c2ccc(C)c(F)c2)c1)N1CCCC1 (stereo not drawn),-8,-11,1,-26,-8,84*
CSc1ccc(CN2CCN(S(=O)(=O)Cc3ccccc3)CC2)cc1,0,-5,5,-1,-11,0
COc1ccc(NC(=O)/C(Cl)=C(/Cl)S(=O)Cc2ccc(Cl)cc2)cn1 (stereo not drawn),-5,-14,1,-4,30*,28
Cc1cccc(CSC2=NCCN2S(=O)(=O)c2ccc(F)cc2)c1,-2,-25,-1,-16,11,39*
CC1CN(C(=O)CCC(=O)NCc2ccccc2)c2ccccc2O1 (stereo not drawn),0,-1,3,-5,6,2
CC(C)CCN1C(=O)c2cccc3c(N)ccc(c23)C1=O,151*,-20,152*,-23,67*,70*
C=CCSc1nc2sc3c(c2c(=O)n1-c1ccccc1)CCN(C)C3,-8,3,4,-23,1,37*
CC(=O)NNC(=S)NC(=O)C(c1ccccc1)c1ccccc1,1,11,4,-5,-1,0
N=C1/C(=C/c2coc3ccccc3c2=O)C(=O)N=C2SC(c3ccco3)=NN12,85*,-11,63*,-26,34*,52*
COc1cnn(-c2ccc(C)cc2)c(=O)c1Cl,-8,-11,-1,6,25*,-7
CCSc1nsc(NC(=O)Nc2cccc(OC)c2)n1,4,5,17*,-14,13,27*
COc1ccc(Nc2cc(NCCCO)c([N+](=O)[O-])c3nonc23)cc1,-4,7,-2,2,-8,-4
c1ccc2c(c1)[nH]c1ccncc12,18*,16,1,1,-12,-3
COc1ccc(-n2nc([N+](=O)[O-])c(=NC3CCN(Cc4ccccc4)CC3)n2O)cc1,-10,20,1,-23,-12,25*
Cn1c(=O)c2c(nc(SCCN3CCCCC3)n2Cc2ccc(Cl)cc2)n(C)c1=O,-7,11,0,-26,-7,33*
COc1ccc(-n2c(=O)[nH]c3cc(C(=O)NCCc4ccccc4)ccc3c2=O)cc1OC,-1,-3,8,-12,2,20
Cc1cc(Br)cn2c(Cc3ccccc3)c(-c3ccccc3)nc12,-3,6,0,-2,-3,-6
O=C(NC1CC1)c1ccccc1,-2,9,0,3,-4,-14
CCN(CC)S(=O)(=O)c1ccc(N(C)C)c(NC(=O)CSCc2c(C)noc2C)c1,-1,14,1,14,-12,-19
Cc1cc(/C=C2/C(=O)N(C)C(=S)N2C)ccc1N1CCCC1,-2,-11,3,-11,8,12
